# This is a sample that favours compounds with a hit; in the whole collection about 5.4% have one here.
# HSF1 inh = HSF1 inhibitors in luciferase reporter cells, primary screen, cell-based, NIH3T3, luminescence; NIH3T3-HGL HSE-luciferase, MG132-induced, luminescence 8 h; active compounds read low; activity change, negative = inhibition, % at 7.5 µM (by protocol); 300,000 compounds, 0.77% hits; AID 2098, 2009;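 active = more than half of replicate wells show activity change below -50%, luminescence cut by over half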;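 also: luciferase reports HSF-1 transcriptional activity via heat shock element; 0% = median of DMSO wells and -100% = zero luminescence signal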
# HSF1 activator = HSF-1 activators, primary screen, NIH3T3-HGL cells, MG132 stress, luminescence, single point. NIH3T3-HGL HSF-1 luciferase reporter, 8 h; 100% = twice DMSO control signal. activation, % at 9 µM. 300,000 compounds, 1.7% hits. AID 504408, 2011;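 active = mean replicate activation of at least 50% with a set share of replicates each reaching 50%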;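 also: 0% = median of the neutral control wells and 100% = twice that signal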
# AHR activator = AHR activators, primary screen, cell-based, luminescence, luciferase reporter, human; Aryl hydrocarbon receptor (Homo sapiens), P35869; AHR-responsive luciferase reporter cells; activation, % at 5 µM; 320,000 compounds, 2.5% hits; in the data active = activation above about 47%;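 also: 0% = vehicle wells and 100% = reference agonist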
# FXN GAA850 act = FXN promoter activators, primary screen, cell-based, luciferase luminescence, HEK293 lucGAA850; activation, % at 6 µM; HEK293 lucGAA850 FXN promoter luciferase reporter, 24 h; percent of 10 µM SAHA response; 360,000 compounds, 0.56% hits; AID 540364, 2011;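 active = activation above the average of all compounds screened plus 3 SD, cutoff fixed separately per campaign, cut at about 7.5% in these data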;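 also: 0% = DMSO wells and 100% = 10 µM SAHA wells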
# DAX1 inh = DAX1 (NR0B1) inhibitors, primary screen, cell-based, HEK293, Gal4-DAX1, luciferase luminescence; HEK293 Gal4-DAX1 luciferase reporter; inhibition, % at 6.75 µM; 340,000 compounds, 0.99% hits; AID 504766, 2011;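 active = inhibition above the mean over all tested compounds plus 3 SD, cut at about 4.2% in these data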;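 also: 0% = DAX1-transfected cells with DMSO and 100% = empty-vector control cells with DMSO; inhibition shows as a rise in luminescence from relieved DAX1 repression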
# Active calls of the source: *; u = inconclusive; x = no result shown.
SMILES,HSF1 inh,HSF1 activator,AHR activator,FXN GAA850 act,DAX1 inh
Cc1ccc(N2CN=c3s/c(=C\c4ccccn4)c(=O)n3C2)cc1,-52*,-59,-4,1,1
Cc1n[nH]c(=O)nc1Nc1ccc(O)cc1,1,-1,7,2,-1
CCN(CC)C(=O)c1cc2c(=O)n3cccc(C)c3nc2s1,1,2,47*,2,-1
O=S(=O)(NC1C2CC3CC(C2)CC1C3)c1ccccc1 (stereo not given),x,x,-2,5,0
NC(=S)N/N=C/c1c[nH]c2ccc(OCc3ccccc3)cc12,3,21,71*,-5,-2
Fc1ccc(C2Nc3cccc4cccc(c34)N2)cc1,-9,-14,51*,-1,1
COc1cc(/C=C/C(=O)c2ccc3c(c2)OCCO3)cc(OC)c1OC,147,190*,6,-4,-3
Cc1c(OCC(=O)N[C@@H](Cc2ccccc2)C(=O)O)ccc2c3c(c(=O)oc12)CCC3,-22,-36,-1,-2,2
O=C(N/N=C/c1ccc(Br)cc1)c1ccccc1-n1cccc1,26,27,71*,3,1
CN1CCN(c2nc(C#N)cc(-c3ccccc3)n2)CC1,4,6,29,2,-1
COc1ccccc1C(=O)N/C(=C\c1cn(S(=O)(=O)N(C)C)c2ccccc12)C(=O)NCCN1CCOCC1,-80*,-83,0,-1,-1
CCn1c(NCc2cccs2)nc2ccccc21,4,24,2,-1,1
CC1(C)CC(=O)C(N=Nc2ccc(OC(F)F)cc2)=C(O)C1,-56*,-64,0,2,1
CCOC(=O)Cc1ccc2sc(-c3ccccc3)nc2c1,53,92*,-1,6,4
CCCCNc1c(-c2cccc(-c3ccc(OC)cc3)c2)nc2ccc(C)cn12,2,-6,21,-4,-1
Cc1cccc(OCCNC(=O)c2cccc(Oc3ccc(C(F)(F)F)cc3[N+](=O)[O-])c2)c1,-1,16,4,-1,-2
O=C(Nc1ncc2c(n1)-c1ccccc1CC2)c1cccc(Cl)c1,-1,19,29,-3,-1
O=C(Nc1ccccc1Oc1ccccc1)c1cc([N+](=O)[O-])ccc1Cl,12,21,108*,-15,-2
NCCCn1c(C(=O)c2cc(Cl)c(N)c(Cl)c2)c2ccc([N+](=O)[O-])cc2[n+]1[O-],27,u,115*,-2,-4
CN(C(=O)COC(=O)c1cc(S(=O)(=O)N2CCOCC2)ccc1F)C1CCS(=O)(=O)C1 (stereo not given),-2,-8,0,0,-1
CC1CC=CCC1(CO)CO (stereo not given),x,x,x,-10,-1
COc1ccc(Cl)cc1NC(=O)CCc1ccccc1,5,-5,-1,2,-2
O=C1CC(c2ccccc2)CC(O)=C1C=Nc1ccccc1 (stereo not given),68,119*,46,1,x
Cc1ccccc1-c1nnc(SCc2ccccc2F)o1,38,74*,-4,4,4.3*
Cc1ccc(C(=O)/C=C/NNC(=O)c2ccccc2O)cc1,18,53*,28,2,3
SMILES,HSF1 inh,HSF1 activator,AHR activator,FXN GAA850 act,DAX1 inh
O=C(NC1CCCCC1)c1cc2cc(Br)ccc2o1,49,68*,-2,4,3
CC1(C)C2CCC1(C)C1(C2)NC(=O)c2ccccc2O1 (stereo not given),8,17,0,0,0
O=[N+]([O-])c1ccc(/C=N/n2c(CO)nc3ccccc32)s1,17,18,29,5,-1
Cn1c(/C(C#N)=C/Nc2ccccn2)nc2ccccc21,-11,0,118*,0,0
CCOC(=O)C1=C(c2ccccc2)NC(=O)NC1c1ccc(O)c(Cl)c1 (stereo not given),-21,-19,-3,1,-1
N#C/C(=C/c1ccc(N2CCCCCC2)o1)c1ccc(Cl)cc1,90,93*,1,4,-1
CC(C)c1ccc(N(C(=O)CNC(=O)c2ccco2)C(C(=O)NC2CCCC2)c2ccncc2)cc1 (stereo not given),84,168*,5,-2,0
COc1ccc(S(=O)(=O)N(C)CC(=O)NCc2ccc3c(c2)OCO3)cc1,0,4,1,1,2
O=C(Nc1ccc(Cl)cc1)c1csc(-c2ccncc2)n1,5,8,54*,2,0
C[C@@H]1CN([C@H](C)CO)C(=O)CCCn2nncc2CO[C@@H]1CN(C)S(=O)(=O)c1ccc(C#N)cc1,x,x,x,1,1
Cc1ccc(CS(=O)(=O)c2ncc(Cl)c(C(=O)Nc3ccc(OC(F)F)cc3)n2)cc1,11,8,16,-2,-2
CCCCOc1ccc(-c2[nH]ncc2C=O)cc1,5,-2,27,5,5.1*
COc1ccccc1-c1cc(C(F)(F)F)nc(S(=O)(=O)CCCC(=O)O)n1,31,40,-1,0,-1
COc1ccc(CCNc2cc(C)nc3c(-c4ccc(Cl)cc4)cnn23)cc1OC,0,17,69*,-2,0
CC(C)(C)c1ccc(C(=O)N2CCC2(C)C(=O)NCCC#N)cc1 (stereo not given),x,x,x,1,x
Cc1ccc2nc(NC3=NC(CC(=O)O)C(=O)N3)nc(C)c2c1 (stereo not given),10,-4,-1,x,x
CCc1ccc(OCC(=O)N2CCc3ccccc32)cc1,24,65*,-1,5,1
COc1ccccc1C(=O)NC(=S)Nc1cccnc1Cl,-22,-28,75*,0,-4
Cc1cccc(NC(=S)c2nc3ccccc3s2)c1,0,15,76*,2,2
CCOc1ccc(-c2nc(CSCC(=O)NCC3CCCO3)c(C)o2)cc1 (stereo not given),-57*,-56,-5,-4,0
COc1ccc(CCNc2ncnc3sccc23)cc1OC,-5,-2,-12,-6,-3
Cc1ccnc(NC(=O)c2cc(-c3ccc(Cl)s3)nc3ccccc23)c1,-14,-8,22,-1,4.7*
CSc1nc(N)c2cn[nH]c2n1,x,x,x,0,0
CCOC(=O)c1nnn(CC(=O)N2N=C(c3ccc(Cl)cc3)CC2c2ccccc2)c1C(=O)OCC (stereo not given),20,52*,1,-2,0
CCCCCC1C(=O)CCC1CC(=O)OC (stereo not given),x,x,x,0,4.4*
SMILES,HSF1 inh,HSF1 activator,AHR activator,FXN GAA850 act,DAX1 inh
O=C(NCCCC(=O)N1CCCCC1)c1ccc(Cl)cc1,1,-4,x,-1,1
CC(C)(C)n1cnc2cc(NC(=O)c3ccccc3)ccc21,16,21,5,3,5.5*
COC1OC(COCc2ccccc2)C(N)C(OCc2ccccc2)C1OCc1ccccc1 (stereo not given),x,x,x,-1,-1
COc1cc2ccccc2nn1,-8,9,4,2,1
COc1ccccc1OCc1ccc(C(=O)NC2CCCCC2)o1,-4,6,3,-1,1
CC(=O)Nc1ccc(NC(=O)Cn2c(=O)n(-c3ccc(C)cc3)c(=O)c3oc4ccccc4c32)cc1,-3,0,1,-1,-1

# Bioassay records (PubChem)
